An excerpt weighted towards active compounds, which were near 1.5% of everything screened.
ANO1 block = TMEM16A chloride channel inhibitors, primary screen, cell-based, HTS; normalized B-score (activity score, 25-100; higher = stronger inhibition) at 10 µM; HEK293 TMEM16A/YFP iodide influx fluorescence, ionomycin; Anoctamin-1 (Mus musculus), Q8BHY3; 310,000 compounds, 1.2% hits;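 active = ratio plate-corrected score three or more library SD toward inhibition, starting fluorescence score within five deviations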;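 note: score derived from kinetic fluorescence span divided by baseline fluorescence per well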
Target sequence (Q8BHY3 whole entry, looked up): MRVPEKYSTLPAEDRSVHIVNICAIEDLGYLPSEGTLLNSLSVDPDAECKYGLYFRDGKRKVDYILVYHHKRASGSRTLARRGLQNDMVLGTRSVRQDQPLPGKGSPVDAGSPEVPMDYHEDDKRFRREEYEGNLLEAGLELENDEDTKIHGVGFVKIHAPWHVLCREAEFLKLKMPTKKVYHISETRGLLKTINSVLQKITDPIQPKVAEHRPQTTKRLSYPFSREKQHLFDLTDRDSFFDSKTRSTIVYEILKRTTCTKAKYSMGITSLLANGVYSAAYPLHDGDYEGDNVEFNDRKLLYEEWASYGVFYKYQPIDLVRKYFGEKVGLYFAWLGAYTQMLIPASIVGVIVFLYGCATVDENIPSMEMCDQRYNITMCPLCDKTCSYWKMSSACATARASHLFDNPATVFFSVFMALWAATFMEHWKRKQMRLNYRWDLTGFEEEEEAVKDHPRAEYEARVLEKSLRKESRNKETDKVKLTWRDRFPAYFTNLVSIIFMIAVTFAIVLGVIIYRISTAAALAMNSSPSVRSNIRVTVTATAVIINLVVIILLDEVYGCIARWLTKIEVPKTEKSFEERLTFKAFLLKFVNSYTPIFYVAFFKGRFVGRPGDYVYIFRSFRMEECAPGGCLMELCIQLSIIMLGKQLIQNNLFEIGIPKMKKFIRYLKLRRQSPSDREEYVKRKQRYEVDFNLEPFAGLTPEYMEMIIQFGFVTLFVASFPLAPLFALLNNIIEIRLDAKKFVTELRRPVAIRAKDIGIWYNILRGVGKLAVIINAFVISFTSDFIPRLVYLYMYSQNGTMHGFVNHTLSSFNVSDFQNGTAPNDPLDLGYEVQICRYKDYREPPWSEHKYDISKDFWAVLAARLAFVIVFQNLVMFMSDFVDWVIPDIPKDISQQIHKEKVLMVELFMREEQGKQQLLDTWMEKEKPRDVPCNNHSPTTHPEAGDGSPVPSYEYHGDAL
hiPSC survival = enhancers of single-cell hiPSC survival, primary screen, ATPlite luminescence. AID 602274, 2012. 360,000 compounds, 0.044% hits. 100% = ROCK inhibitor wells, 0% = DMSO. survival enhancement, % at 20 µM; in the data active = survival enhancement above about 18%;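 note: cells exposed to compounds for 16 hours before the ATP read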
ABCB6 inh MLPCN = ABCB6 transporter inhibitors, primary screen, K562-ABCB6 cells, flow cytometry, MLPCN library. ATP-binding cassette sub-family B member 6 (Homo sapiens), Q9NP58. K562-ABCB6 porphyrin accumulation, 1 h; stronger effect = lower value. fluorescence ratio to DMSO, % at 10 µM. 360,000 compounds, 0.19% hits. AID 602162, 2011;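 active = fluorescence ratio to DMSO below 75%, the collection mean minus 3 SD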;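 note: signal is porphyrin accumulated inside mitochondria; lower ratio means ABCB6 inhibition with less porphyrin fluorescence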
DAGLB inhibitor = DAGLB lipase inhibitors, primary screen, biochemical, fluorescence, HTS; Diacylglycerol lipase-beta (Homo sapiens), Q8NCG7; HEK293T DAGLB membrane lysate, EnzChek fluorogenic substrate; inhibition, % at 5.17 µM; 340,000 compounds, 0.059% hits; in the data active = inhibition above about 34%
TMEM16A act = TMEM16A chloride channel activators or potentiators, primary screen, cell-based, HTS | Anoctamin-1 (Mus musculus), Q8BHY3 | HEK293 TMEM16A/YFP-H148Q/I152L, iodide quench fluorescence; stronger effect = lower value | B-score at 10 µM | 340,000 compounds, 0.3% hits;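 active = fluorescence-ratio B-score plate-corrected deviation score at least 3 library SD below zero, with starting fluorescence score within 5 deviations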;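 note: channel opened by trigger with iodide after compound preincubation; score built on the fluorescence ratio of max minus min over baseline; more negative score means more quench and so TMEM16A activation or potentiation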
DAGLB inh conf = DAGLB lipase inhibitors, retest, confirmation, biochemical, fluorescence, HEK293T membranes; shares compounds with DAGLB inhibitor; HEK293T DAGLB membrane lysate, EnzChek fluorogenic substrate; inhibition, % at 5.17 µM; 190 compounds, 73% hits; AID 504445, 2011;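 active = mean inhibition over triplicate wells above a set limit taken from the primary lipase screen, cut at about 34% in these data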
Numbers stand for hits; – = inactive; · = no result shown.

SMILES | ANO1 block | hiPSC survival | ABCB6 inh MLPCN | DAGLB inhibitor | TMEM16A act | DAGLB inh conf
O=C1C(Nc2ccc(O)cc2)=C/C(=N/S(=O)(=O)c2cccs2)c2ccccc21 | · | – | – | 37 | – | 44
Cc1ccc(Cl)cc1NC1=C/C(=N\S(=O)(=O)c2cccs2)c2ccccc2C1=O | – | – | – | 43 | – | 46
CCOc1ccc2c(c1)-c1c(ssc1=S)C(C)(C)N2 | – | – | – | 39 | – | 35
Cc1ccc(NC2=C/C(=N\S(=O)(=O)c3cccs3)c3ccccc3C2=O)c(C)c1 | – | – | – | 50 | – | 53
O=[N+]([O-])c1ccccc1S(=O)(=O)Nc1cccc(S(=O)(=O)N2CCCC2)c1 | · | – | – | – | – | ·
CC(Oc1ccc(Cl)cc1Cl)C(=O)NNC(=O)c1cccnc1 (stereo unspecified) | – | – | – | – | – | ·
COC(=O)c1ccc(CSc2nc3ccc(Cl)cc3[nH]2)o1 | – | · | – | – | – | ·
O=C(O)CC(c1ccc(Cl)cc1)N1Cc2ccccc2C1=O (stereo unspecified) | – | – | – | – | – | ·
O=C1c2ccccc2C(=O)c2c1cccc2N1CCCC1 | – | – | – | 36 | – | 39
COc1ccc(C(C(=O)NCc2ccccc2)N(C(=O)c2snc(C(N)=O)c2N)C2CCCC2)cc1O (stereo unspecified) | – | – | – | – | – | ·
O=C(CCSc1nc(-c2ccc3c(c2)OCO3)cc(C(F)(F)F)n1)NCc1ccccc1 | – | – | – | – | – | ·
Nc1nc(-c2ccccc2)c(N=Nc2ccc(Cl)cc2)s1 | – | – | – | 51 | – | 84
Cc1ccc(NC2=C(Cl)C(=O)OC2OC(=O)c2ccco2)c(C)c1 (stereo unspecified) | – | – | – | 36 | – | –
CC(=O)C1=C(O)C(=O)N(c2cc(C(C)(C)C)on2)C1c1ccc(Br)cc1 (stereo unspecified) | – | – | – | 46 | – | 42
COc1ccc(S(=O)(=O)N(C)c2ccc(C(=O)N3CCN(c4ccccc4)CC3)cc2)cc1OC | – | – | – | – | – | ·
Cc1c(Cl)cccc1NC(=O)CNC(=O)CCS(=O)(=O)c1ccc(F)cc1 | · | – | – | – | – | ·
Cc1ccc(C)c(NC2=C(Cl)C(=O)OC2OC(=O)c2ccco2)c1 (stereo unspecified) | – | – | – | 40 | – | –
O=C(NC(C(=O)N/N=C/c1c2ccccc2cc2ccccc12)c1n[nH]c(=O)c2ccccc12)c1ccccc1 (stereo unspecified) | – | – | – | 40 | – | 38
CCN(C(=O)COC(=O)c1cccc(S(=O)(=O)N2CCOCC2)c1)C1CCS(=O)(=O)C1 (stereo unspecified) | – | – | – | – | – | ·
CCCC(C)(C)C(=O)N1CCC1(C)C(=O)NS(=O)(=O)c1ccc(Cl)cc1 (stereo unspecified) | · | – | – | · | · | ·
CC(=O)c1ccc(N2CCN(C(=O)C3CCCN3S(=O)(=O)c3cccc4nsnc34)CC2)cc1 (stereo unspecified) | – | – | – | – | – | ·
c1ccc(N=NC2=NN(c3ccccc3)CS2)cc1 | · | – | – | 41 | · | 55
COc1ccc(N(CC(=O)NCc2ccco2)S(C)(=O)=O)cc1 | – | – | – | 65 | – | –
Cc1ccc(NC2=C(Cl)C(=O)OC2OC(=O)c2ccco2)cc1C (stereo unspecified) | – | – | – | 39 | – | 36
Oc1c(Br)cc(Br)cc1/C=N/NC(=S)N[C@H]1CC2C=CC1C2 (stereo partly specified) | – | – | – | 35 | – | –
O=C1CC(c2ccccc2)=C(c2ccccc2)C1 | · | – | – | 71 | – | –
Cc1ccc(C(=O)N2CCCC(C(=O)c3ccc(Cl)cc3C)C2)cn1 (stereo unspecified) | – | – | – | – | – | ·
CCc1nc2ccc(C(=O)Nc3cccc(NS(C)(=O)=O)c3)cn2c1N(C)Cc1nccn1C | · | – | – | · | · | ·
CC1CCCN(S(=O)(=O)c2ccc(C(=O)Nc3nnc(-c4ccccn4)o3)cc2)C1 (stereo unspecified) | – | – | – | – | – | ·

From PubChem
